KCNQ2 pot: potentiators of rat KCNQ2 potassium channel | hit rate 0.54% among 310,000 | CHO-K1 KCNQ2, FluxOR thallium flux fluorescence; stronger effect = higher value | B-score at 10 µM;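 active means fluorescence ratio B-score at least 3 SD of library B-scores, with initial fluorescence B-score within 3 of them, cut at about 5.3 in these data; same plate scores as AID 2156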;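 further: B-score of peak minus minimum over baseline fluorescence ratio after K+ and Tl+ stimulus; positive B-score means potentiation of KCNQ2 with more thallium influx and brighter signal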
Target sequence (O88943 whole entry, looked up): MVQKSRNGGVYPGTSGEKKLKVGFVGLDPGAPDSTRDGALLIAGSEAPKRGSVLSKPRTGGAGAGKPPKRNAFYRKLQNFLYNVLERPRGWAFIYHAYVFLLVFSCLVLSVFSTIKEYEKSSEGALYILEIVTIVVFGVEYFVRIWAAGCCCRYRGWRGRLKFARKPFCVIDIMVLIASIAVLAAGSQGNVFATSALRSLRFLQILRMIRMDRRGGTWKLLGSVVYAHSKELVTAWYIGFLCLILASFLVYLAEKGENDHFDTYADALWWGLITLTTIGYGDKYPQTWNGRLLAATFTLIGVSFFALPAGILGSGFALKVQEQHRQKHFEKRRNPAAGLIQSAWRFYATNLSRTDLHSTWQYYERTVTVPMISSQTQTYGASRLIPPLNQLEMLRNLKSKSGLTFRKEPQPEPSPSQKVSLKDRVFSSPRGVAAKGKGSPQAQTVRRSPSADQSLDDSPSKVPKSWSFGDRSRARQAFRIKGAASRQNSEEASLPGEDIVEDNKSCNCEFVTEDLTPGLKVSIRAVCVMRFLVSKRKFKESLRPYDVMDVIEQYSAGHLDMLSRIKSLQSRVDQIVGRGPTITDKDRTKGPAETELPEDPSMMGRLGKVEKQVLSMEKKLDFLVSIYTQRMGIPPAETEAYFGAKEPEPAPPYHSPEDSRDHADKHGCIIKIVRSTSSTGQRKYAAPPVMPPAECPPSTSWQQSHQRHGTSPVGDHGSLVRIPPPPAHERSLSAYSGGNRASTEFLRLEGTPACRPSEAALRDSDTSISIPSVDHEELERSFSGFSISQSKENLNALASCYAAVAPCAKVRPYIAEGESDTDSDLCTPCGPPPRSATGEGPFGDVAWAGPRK
KCNQ2 block: rat KCNQ2 potassium channel inhibitors, primary screen, cell-based, CHO-K1, FluxOR thallium flux, B-score; B-score at 10 µM; hit rate 1.1% among 310,000; AID 2156, 2009; Potassium voltage-gated channel subfamily KQT member 2 (Rattus norvegicus), O88943; 20 min; stronger effect = lower value;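 active means fluorescence ratio B-score at most minus 3 library SDs, with starting brightness B-score within 2 library SDs, cut at about -5.5 in these data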
* hit, by the source's call. This is a sample that favours compounds with a hit; in the whole collection about 1.6% have one here.

Fc1cccc(NCCc2c[nH]c3ccccc23)n1 was read as KCNQ2 pot 1.11 and KCNQ2 block inactive.
Screening N/C(=N\OC(=O)CCC1CCCC1)c1cccc([N+](=O)[O-])c1 returned KCNQ2 pot 5.82* and KCNQ2 block inactive.
CCOc1cc(C(=S)N2CCOCC2)ccc1OC(=O)c1ccc(C)cc1 was read as KCNQ2 block inactive.
`COc1ccccc1CNC(=O)CCNS(=O)(=O)c1ccc2[nH]c(=O)oc2c1` gave KCNQ2 block inactive.
For Fc1ccc(-c2cc(C(F)(F)F)nc(-n3cccn3)n2)cc1 the results were KCNQ2 block inactive.
For O=S(=O)(c1ccc(F)cc1)N1CCN(CC2CC3C=CC2C3)CC1 (configuration not stated) the results were KCNQ2 pot 0.67 and KCNQ2 block inactive.
OC(c1ccc(F)cc1)(C1CCCCC1)C(CN1CCOCC1)c1ccccc1 (configuration not stated) was read as KCNQ2 pot -5.7 and KCNQ2 block -5.7*.
O=C(c1oc2ccccc2c1CSCc1ccccc1)N1CCN(c2ncccn2)CC1 was read as KCNQ2 pot -6.2 and KCNQ2 block -6.2*.
OC1(c2ccc(Cl)cc2)CN(c2ccccc2)C2=[N+]1CCS2 (configuration not stated) was read as KCNQ2 pot -7.15 and KCNQ2 block -7.15*.
`Cc1ccc(C(=O)N/C(=C\c2ccco2)C(=O)N2CCCCC2)cc1` gave KCNQ2 block inactive.
For Clc1ccc(CSc2nnc(CNc3cccc(Cl)c3)o2)cc1 the results were KCNQ2 pot -5.7 and KCNQ2 block -5.7*.
O=C1N=C(N2CCCCC2)SC1=C1CCCCC1 was read as KCNQ2 pot 0.11 and KCNQ2 block inactive.
For C=CCOc1ccc(C(=O)n2cc(C(=O)OC)c3ccccc32)cc1 the results were KCNQ2 pot -6.16 and KCNQ2 block -6.16*.
COC(=O)c1ccc(NC(=S)NC2CCCCC2)cc1 was read as KCNQ2 block inactive.
CC(=O)c1ccc(N(CC(=O)NC2CCCC2)C(=O)CNC(=O)c2ccco2)cc1 was read as KCNQ2 pot 0.57 and KCNQ2 block inactive.
For O=C(C1=C(Nc2ccccc2)c2ccccc2S(=O)(=O)N1)c1ccccc1 the results were KCNQ2 pot 0.03 and KCNQ2 block inactive.
COc1cc(NC(=O)CN2CCN(c3ccccn3)CC2)cc(OC)c1OC was read as KCNQ2 block inactive.
`CS(=O)(=O)N(CC(=O)N1CCc2ccccc2C1)Cc1ccc(Cl)cc1` gave KCNQ2 pot -6.04 and KCNQ2 block -6.04*.
c1ccc(CO/N=C(\c2ccc(C3CC3)nc2)C2CC2)cc1 was read as KCNQ2 pot -6.99 and KCNQ2 block -6.99*.
`O=C(O)CCc1ccc(-c2ccc(F)cc2)n1CC(=O)O` gave KCNQ2 block inactive.
`CC(C)c1ccc(C2CC(=O)c3cnc(NC(=O)c4ccco4)nc3C2)cc1` (configuration not stated) gave KCNQ2 pot 0.73 and KCNQ2 block inactive.
`S=c1nc(C2CCCCC2)[nH]c2ccccc12` gave KCNQ2 block inactive.
For Cc1cccc2cc(C(c3nnnn3Cc3ccccc3)N3CCN(c4ccccc4)CC3)c(=O)[nH]c12 (configuration not stated) the results were KCNQ2 pot -9.04 and KCNQ2 block -9.04*.
Screening CCN(CC)CCN(C(=O)C1=COCCO1)c1nc2c(OC)ccc(OC)c2s1 returned KCNQ2 pot 0.22 and KCNQ2 block inactive.
`CCOc1ccc(NC(=S)N2CCC(C(O)(c3ccccc3)c3ccccc3)CC2)cc1` gave KCNQ2 pot 6.52* and KCNQ2 block inactive.
`CCCCC1(C)NC(=S)N2N1C(=S)NC2(C)CCCC` (configuration not stated) gave KCNQ2 pot 0.64 and KCNQ2 block inactive.
`CCCC(NS(=O)(=O)c1ccc(-c2ccc(=O)[nH]n2)s1)c1cccs1` (configuration not stated) gave KCNQ2 pot 2.88 and KCNQ2 block inactive.
For Cc1c(C)n(C(=O)CN2CCC(C(N)=O)CC2)c2ccccc12 the results were KCNQ2 block inactive.
Screening Cc1ccc(NC(=O)CN2C(=O)CC(C)S(=O)(=O)c3ccccc32)cc1 (configuration not stated) returned KCNQ2 block inactive.
For Cc1ccc(S(=O)(=O)N2CCC(C(=O)OCC(=O)N(Cc3ccccc3)C(C)(C)C)CC2)cc1C the results were KCNQ2 pot -6.52 and KCNQ2 block -6.52*.
For COc1ccccc1C(=O)NC(=O)COC(=O)C1(C)CC1(Cl)Cl (configuration not stated) the results were KCNQ2 block inactive.
CCc1ccc(/C=C/C(=O)C2C(=O)c3ccccc3C2=O)cc1 was read as KCNQ2 pot 3.54 and KCNQ2 block inactive.
`CC(Sc1ccc(Cl)cc1)C(=O)N(C)CC(=O)Nc1ccc(N2CCOCC2)cc1` (configuration not stated) gave KCNQ2 pot 2.14 and KCNQ2 block inactive.
Screening CCOC(=O)/C(C(=Nc1ccccc1)Nc1ccccc1)=C(\C)O returned KCNQ2 block inactive.
For CSCC[C@H](NC(=O)C1CCC(CNC(=O)[C@@H]2CCCN2C(=O)OC(C)(C)C)CC1)C(=O)O (some centres not stated) the results were KCNQ2 block inactive.
COc1ccccc1C1CCN(Cc2ccc(Cl)c(Cl)c2)CC1 was read as KCNQ2 block inactive.
For CS(=O)(=O)c1ccccc1C(=O)N(CCc1ccccc1)Cc1ccccc1 the results were KCNQ2 pot -5.6 and KCNQ2 block -5.6*.
O=C(COc1cccc(Br)c1)N/N=C1\CCCc2ccccc21 was read as KCNQ2 block inactive.
`Cc1cc(C)n(/N=C/c2ccccc2O)c(=O)c1` gave KCNQ2 block inactive.
`CN(C(=O)c1cccc(C(F)(F)F)c1)C1CCCc2ccccc21` (configuration not stated) gave KCNQ2 pot -5.77 and KCNQ2 block -5.77*.
Screening CCCc1ccc(OCc2ccc(C(=O)N3CCN(c4ccccn4)CC3)o2)c(OC)c1 returned KCNQ2 pot -5.91 and KCNQ2 block -5.91*.
Cc1onc(-c2c(Cl)cccc2Cl)c1CO/N=C(\C#N)c1c(Cl)cccc1Cl was read as KCNQ2 pot -5.55 and KCNQ2 block -5.55*.
For COc1ccc(C(CCNCc2ccc(F)cc2)c2ccc(F)cc2)cc1 (configuration not stated) the results were KCNQ2 pot -7.19 and KCNQ2 block -7.19*.
`O=C(/C=C/Sc1ccc(C(F)(F)F)cn1)c1ccccc1` gave KCNQ2 pot 1.3 and KCNQ2 block inactive.
Screening O=C(COn1nnc2ccc(Cl)cc21)NC12CC3CC(CC(C3)C1)C2 returned KCNQ2 pot -6.12 and KCNQ2 block -6.12*.

Assay outcomes from PubChem.
